The list is not random: actives were taken first. Their share in the collection is about 17%.
TDP1 inh – inhibitors of human tyrosyl-DNA phosphodiesterase TDP1. hit rate 0.28% among 350,000. recombinant TDP1, AlphaScreen DNA substrate cleavage. Potency, µM (highest dose often 130 µM), without a hit: top-dose activity change, negative = inhibition, actives largely listed as inhibitors. Q9NUW8; note: % is set by controls: 0 for no effect and ±100 for the full control effect; nearly all actives have a fitted effect of over 40% in size
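Signal: AlphaScreen proximity between streptavidin donor and anti-FITC acceptor beads on intact substrate. Reaction: Tdp1 1 nM, substrate 15 nM final, 5 min RT after 15 min compound preincubation.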
DT40 TDP1 CPT – growth inhibition of DT40 Tdp1-/-;hTDP1 cells with camptothecin (screen for TDP1 inhibitors); chicken DT40 Tdp1-/-;hTDP1 cells + 20 nM CPT, ATP luminescence, 48 h; Potency, µM (doses to about 46.2 µM), inactives show at the top dose activity change, negative = growth inhibition, most hits filed as inhibitors; hit rate 12% among 420,000; note: % is set by controls: 0 for no effect and ±100 for the full control effect; nearly all actives have a fitted effect of over 55% in size
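Chicken DT40 Tdp1-/- cells complemented with human TDP1, 400 cells/well, exposed to compounds plus 20 nM camptothecin for at least 48 h at 37 C; viability read as ATP content by CellTiter-Glo luminescence.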
TDP1 cell noCPT – qHTS for Inhibitors of human tyrosyl-DNA phosphodiesterase 1 (TDP1): qHTS in cells in absence of CPT; DT40 Tdp1-/- hTDP1 cells, no CPT, ATP luminescence, 48 h; Potency, µM (titrated, usually from 46.2 µM), for inactives: top-dose activity change, negative = growth inhibition, actives largely listed as inhibitors; hit rate 15% among 420,000; AID 686978, 2013; note: % is set by controls: 0 for no effect and ±100 for the full control effect; nearly all actives have a fitted effect of over 55% in size
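Stably hTDP1-transfected Tdp1-null chicken DT40 cells were treated with library compounds minus camptothecin and grown for at least 48 hr at 37 °C, after which cellular ATP was quantified by luminescence.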
ClpP mod – qHTS Assay for Activators of ClpP. ATP-dependent Clp protease proteolytic subunit (Bacillus subtilis (strain 168)), P80244. purified B. subtilis ClpP, FRET peptide cleavage, 20 min. Potency, µM (doses to about 57.5 µM), without a hit: at the top dose activity change, negative = active. hit rate 1.9% among 340,000; active = well fitted falling curve with a large enough effect; inconclusive = small, poorly fitted or top-dose-only effect; inactive = no such curve, though single readings can be large or run the other way; note: the source files actives as falling curves though it sought activators and does not explain the sign; nearly all actives have a fitted effect of over 65% in size
Target sequence (P80244 whole entry, looked up): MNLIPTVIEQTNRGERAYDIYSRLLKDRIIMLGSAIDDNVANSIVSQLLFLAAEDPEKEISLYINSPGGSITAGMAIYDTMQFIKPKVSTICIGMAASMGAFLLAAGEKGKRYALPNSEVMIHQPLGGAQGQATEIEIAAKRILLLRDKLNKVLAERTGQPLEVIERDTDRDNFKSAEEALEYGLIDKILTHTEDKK
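ClpP 10 microg/mL final, pH 8 Tris/KCl buffer with BSA, glycerol, Tween-20; compound pinned in; FRET-FV substrate; RT 20 min; Ex320/Em430; ΔFRET vs ADEP 5.8 microM, DMSO, no enzyme.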
* hit, by the source's call; ? = inconclusive; · = no result shown; [ ] = remark or other dose. Unless noted, calls come from the whole dose curve; as a rule, active = well fitted curve in the direction sought with a large enough effect; inconclusive = small, poorly fitted or top-dose-only effect, or another doubt; inactive = no such curve, though single readings can be large; an effect the other way counts as inactive or inconclusive. Potency is the fitted concentration of half-maximal effect.

SMILES | TDP1 inh | DT40 TDP1 CPT | TDP1 cell noCPT | ClpP mod
CCCCC[n+]1ccn(-c2nc3ccccc3nc2[N-]S(=O)(=O)c2ccc(C)cc2)c1 | 0.0% | -1.5% | -4.7% | -15.7%
CCn1c(SCC(=O)N2CCCC2)nc2c(c1=O)SC(C)C2 (stereo not drawn) | -1.0% | 1.1% | -18.8% | 0.6%
CCOC(=O)C(N)CSC1CC(=O)N(CCc2ccccc2)C1=O (stereo not drawn) | 2.9% | -17.0% | 25.0% | -4.3%
Cc1c(C#N)c2ncnc(-c3ccccc3)c2n1-c1ccccc1 | 4.4% | ? | ? | 35.5µM*
COc1cccc(-c2cc(NCc3cccs3)ncn2)c1 | -2.7% | ? | ? | ·
Cc1nn(C)c(C)c1/C=C/C(=O)c1ccc(Cl)cc1Cl | 6.2% | 8.2µM* | 13µM* | ·
CN1C(=O)CC[C@@H]1c1cccnc1 | 10.3%[21 µM] | · | · | ·
CCCCn1nc(CC(=O)NCCN(CC)CC)c2ccccc2c1=O | 5.6% | -21.2% | ? | ·
O=C(NCc1ccc(Cl)cc1)c1cc(-c2ccco2)on1 | 1.0% | 5.6% | -24.5% | -3.2%
OCCCNCc1ccc(N(c2ccccc2)c2ccccc2)cc1 | 0.8% | 16.4µM* | 20.6µM* | ·
O=C(c1ccc(=O)n(Cc2ccccc2)n1)N1CCN(C/C=C/c2ccccc2)CC1 | 1.0% | 18.4µM* | ? | -2.9%
CCOc1cc2c(cc1OCC)C(CC(=O)OC)N(C(=O)Nc1cc(C)cc(C)c1)CC2 (stereo not drawn) | -3.8% | -17.6% | -27.1% | ?
O=c1cc(-c2ccc(O)c(O)c2)oc2cc(OC3OC(CO)C(O)C(O)C3O)cc(O)c12 (stereo not drawn) | 7.8%[56.1 µM] | 4.7% | -2.0% | ·
COc1cc2c(cc1OC)C(COc1ccccc1OC)N(C(=O)c1ccc(S(=O)(=O)N3CCCC3)cc1)CC2 (stereo not drawn) | 13.0% | 16.4µM* | ? | -3.9%
CC[C@H](C)[C@H](NC(=O)c1ccc(Cl)cc1)C(=O)OCC(=O)c1c(N)n(C)c(=O)n(C)c1=O | -0.2% | ? | ? | ·
COc1cc(OC)cc(-c2nc3nc(C)c(CCC(=O)Nc4ccc(C)c(C)c4)c(C)n3n2)c1 | 3.5% | 11.3% | -2.3% | 0.0%
C1=C(C(c2nnnn2C2CCCCC2)N2CCCCC2)COc2ccccc21 (stereo not drawn) | 2.1% | ? | 16.4µM* | 0.4%
O=C(CSc1nc(-c2ccc(F)cc2)nc2c1Cc1ccccc1O2)Nc1cccc(C(=O)O)c1 | 3.98µM* | ? | -17.2% | 2.0%
COc1cc(/C=N/NC(=O)CCn2nnc3ccccc32)ccc1O | -3.2% | 41.0% | -0.5% | ·
Cc1ccc(NC(=O)Cn2c(=O)n(CC3CCCO3)c(=O)c3ccccc32)cc1 (stereo not drawn) | -3.6% | -26.4% | -24.2% | -2.6%
COc1ccc2[nH]c(CN3CCC(n4nccc4NC(=O)C4CC4)CC3)c(C)c2c1 | 5.3% | -3.0% | -15.2% | ?
CN(C)C(=O)COC(=O)c1ccccc1NC(=O)c1ccco1 | -1.2% | -6.2% | -15.8% | -5.2%
COc1ccc2c(c1)c1c(c(=O)n(Cc3ccccc3)c(=O)n1CC(=O)Nc1cc(C)cc(C)c1)n2C | 0.0% | ? | -24.9% | ?
CN=c1scc(-c2ccc(F)cc2)n1/N=C/c1ccc(O)c(O)c1 | 11.1% | 1.16µM* | 0.82µM* | ·
CN(Cc1ccc(Cl)cc1)C(=O)CCl | 0.0% | 2.31µM* | 2.59µM* | 1.4%
SMILES | TDP1 inh | DT40 TDP1 CPT | TDP1 cell noCPT | ClpP mod
CCN1CCN(Cc2ccc(NC(=O)c3cc(NC(=O)C(=O)c4c[nH]c5ccccc45)cc(OC)c3)cc2C(F)(F)F)CC1 | 4.7% | 23.1µM* | 20.6µM* | -9.5%
Clc1cc2cccnc2c2ccccc12 | 2.6% | -2.1% | -2.8% | -2.3%
CC(=O)N1CCc2cc(S(=O)(=O)NCCC(=O)NCCc3ccccc3)ccc21 | 6.5% | ? | ? | -0.7%
Cn1c(N)c(C(=O)COC(=O)C2(c3ccc(Cl)cc3)CCCC2)c(=O)n(C)c1=O | 3.9% | 14.6µM* | 11.6µM* | -1.5%
NNC(=O)CN1C(c2cccc(Cl)c2)=Nc2ccc(Br)cc2C1c1ccccc1 (stereo not drawn) | 7.1% | ? | ? | -5.8%
Cc1cc(NC(=O)c2cc(-c3ccc(F)cc3)on2)nn1Cc1ccc(Cl)cc1 | -5.5% | ? | -20.1% | 4.1%
Cc1ccc(S(=O)(=O)N2C[C@H]3N(C(=O)OC(C)C)N(C(=O)OC(C)C)C[C@H](OC(=O)NCc4ccccc4F)[C@@]3(O)C2)cc1 | · | ? | 23.1µM* | -0.4%
Cc1cccc(S(=O)(=O)c2c(N)n(Cc3ccco3)c3nc4ccccc4nc23)c1 | 1.0% | ? | ? | 6.31µM*
O=C(NCc1cccc(C(F)(F)F)c1)c1ccc2nc([C@@H]3O[C@H](CO)[C@@H](O)[C@H]3O)[nH]c2c1 | · | -14.6% | -12.0% | -2.0%
COc1ccc(NC(=O)c2ccc(-c3ccccc3)cc2)cc1S(=O)(=O)N1CCOCC1 | -2.6% | 1.5% | -12.7% | ·
C=CCOc1ccccc1CNCCNC(=O)c1nonc1N | 0.0% | -29.1% | -21.6% | 0.3%
CC(CCOS(N)(=O)=O)c1ccccc1 (stereo not drawn) | · | 3.0% | -20.7% | -2.7%
COC(=O)c1c(C)[nH]c(C(=O)COc2ccc3ccc(=O)oc3c2)c1C | · | ? | 9.2µM* | 2.8%
COc1ccccc1C=CC(=O)C=Cc1ccccc1OC | · | 4.61µM* | 3.26µM* | 28.2µM*
Cc1cccc(CNc2ccnc(-c3ccc(N(C)C)cc3)n2)c1 | 23.9%[56.1 µM] | -106.8% | 11.6µM* | ·
COc1ccc(NC(=O)C2Cc3c(-c4cccc(F)c4)ccnc3O2)cc1 (stereo not drawn) | · | 20.6µM* | ? | -5.0%
COc1ccc(C(=O)Nc2ccc(S(=O)(=O)N3CCCCC3C)cc2)c(OC)c1OC (stereo not drawn) | 8.0% | 18.4µM* | 16.4µM* | ?
O=C1N=C(N2CCN(c3ccccc3)CC2)S/C1=C/c1cccs1 | 3.0% | -20.1% | ? | ·
O=C(Nc1ccsc1C(=O)N1CCCC1)c1ccccc1 | 2.9% | 16.4µM* | 20.6µM* | ·

Screening data as filed in PubChem.
